# Inconclusive results are not listed. A call without a number means that no potency is given here. Values without a mark were called inactive. The source made the active and inactive calls. Calls follow the shape of the dose curve; as a rule, active = well fitted cell-killing curve with a large enough effect; inconclusive = small, poorly fitted or top-dose-only effect; inactive = flat fitted curve, though single readings scatter.
# Assay: qHTS of pediatric cancer cell lines to identify multiple opportunities for drug repurposing: Primary screen for RD cells (AID 1347104); also: nearly all actives have a fitted effect of over 55% in size
# Conditions: RD rhabdomyosarcoma viability, CellTiter-Glo luminescence, 48 h; series mostly up to 46 µM
# From the text: Drug repurposing or repositioning has been offered as a strategy for drug development in oncology programs. This approach has special potential for childhood cancers and other rare or orphan diseases, where the expected return on new drug development has been a disincentive to pharmaceuticals. […] In this project we exploit the poly-pharmacology of drugs to discover new indications via phenotypic screening of a panel of 19 well-characterized cell lines derived from solid tumors seen in children and adolescents. The goal is to identify approved drugs with previously unrecognized anticancer properties that has the potential to reveal new mechanisms and biological processes involved in carcinogenesis or drug resistance. We employed a titration-based paradigm (quantitative high-throughput screening or qHTS), where all compounds were tested at multiple concentrations for their effect on cell viability. Concentration-response curves (CRCs) were derived directly from the primary screen, and both potency and efficacy values were used to identify compounds with robust bioactivity profiles. We screened the NIH Chemical Genomics Center (NCGC) Pharmaceutical Collection (NPC) and Mechanism Interrogation Plate (MIPE) small molecule collections of approved and investigational compounds against these cell lines; and measured metabolically active cells after 48 hours of compound treatment as a proxy for cell viability. […] Assay Submitter: Nathalia J. Martinez, National Center for Advancing Translational Sciences, National Institutes of Health, Rockville, MD, USA; email: natalia.martinez@nih.gov Shen, M et al. Quantitative high-throughput phenotypic screening of pediatric cancer cell lines identifies multiple opportunities for drug repurposing. Oncotarget 2017 Dec 19;9(4):4758-4772. PMID 29435139.
# The cells were obtained from University of North Carolina (UNC), Pediatric Preclinical Testing Program (PPT), and Coriell Institute (CI). qHTS cell viability assay: Cells were assayed in growth media at a density of 500-1,000 cells/well. Five microliters of cells were dispensed into 1,536-well, white, solid-bottom, TC-treated plates (Greiner Bio One) using a multidrop dispenser and incubated at 37 degrees C, 5% CO2, under a humidified atmosphere for 5 hours. Twenty-three nanoliters of compounds and controls (neutral control DMSO or positive control bortezomib at final concentration of 2.3 µM) were subsequently transferred by Kalypsys pintool. For primary screens, the MIPE collection was tested at 11-point dilutions (final concentrations range from 0.78 nM to 46 µM) and the NPC collection at 8-point dilutions (final concentrations range from 0.59 nM to 46 µM). Compounds tested in follow-up screens were assayed at 11-point dilutions. Cells were incubated for 48 hours, followed by addition of 3 µL of CellTiter-Glo (Promega). After a 15 min incubation at room temperature, samples were analyzed for luminescence intensity using a ViewLux High-throughput CCD imager equipped with clear filters.
# Potency is read from the fitted curve at half-maximal effect.
SMILES,Potency,"activity change, negative = cytotoxic"
CC(O)Cn1cnc2c1c(=O)n(C)c(=O)n2C (stereo not given),inactive,
O[C@@H](c1cc(C(F)(F)F)nc2c(C(F)(F)F)cccc12)[C@H]1CCCCN1,23.7 µM (active),
CC(C)(C)NC[C@H](O)COc1cccc2c1CCCC2=O,inactive,
O=C(NCCc1c[nH]c2ccccc12)c1cccnc1,inactive,
CCCCNc1ccc(C(=O)OCCOCCOCCOCCOCCOCCOCCOCCOCCOC)cc1,inactive,
CC(=O)NCCCCCC(=O)O,inactive,
NC(=O)c1ccccc1O,inactive,
CC1(COc2ccc(CC3SC(=O)NC3=O)cc2)CCCCC1 (stereo not given),inactive,
CC(=O)OCC(=O)[C@H]1CC[C@H]2[C@@H]3CCC4=CC(=O)CC[C@]4(C)[C@H]3CC[C@]12C,inactive,
Cc1nc(-c2ccc(Cl)cc2)oc1COC(C)(C)C(=O)O,inactive,
CC1=C(C(=O)O)N2C(=O)[C@@H](NC(=O)[C@H](N)c3ccccc3)[C@H]2SC1,inactive,
N=C(N)N1CCc2ccccc2C1,,-9.62% [at 4.84 µM]
O=C(O)c1ccc(S(=O)(=O)N(Cl)Cl)cc1,inactive,
Cc1cccc(C)c1NC(=O)c1ccccc1C(=O)O,inactive,
C#C[C@]1(O)CC[C@H]2[C@@H]3[C@H](C)CC4=C(CCC(=O)C4)[C@H]3CC[C@@]21C,inactive,
COc1ccc(C(=O)c2ccccc2)c(O)c1,inactive,
CNCCCCOc1ccccc1Cc1ccccc1,23.7 µM (active),
O=C(Nc1cccc(C2=NCCN2)c1)Nc1cccc(C2=NCCN2)c1,inactive,
CC(C)Cn1cnc2c1c(=O)n(C)c(=O)n2C,inactive,
Cc1cc(NS(=O)(=O)c2ccc(N)cc2)nc(C)n1,inactive,

SMILES,Potency,"activity change, negative = cytotoxic"
Clc1cccc(C(c2ccc3nc[nH]c3c2)n2ccnc2)c1 (stereo not given),inactive,
COc1ccc(CCN(C)CCCN2CCc3cc(OC)c(OC)cc3CC2=O)cc1OC,inactive,
COc1ccc2c(c1)c1c3n2CCN(C)C3=NCC1,inactive,
CC(C)(C)NC[C@H](O)COc1nsnc1N1CCOCC1,inactive,
CN1CCN(c2cc3c(cc2F)c(=O)c(C(=O)O)cn3-c2ccc(F)cc2)CC1,inactive,
O=C(O)C(Cc1cc(I)c(O)c(I)c1)c1ccccc1 (stereo not given),inactive,
CN1CCC(OC(c2ccccc2)c2ccccc2)CC1,inactive,
FC(F)(F)C(F)(F)C(F)(F)C(F)(F)C(F)(F)C(F)(F)C(F)(F)C(F)(F)Br,inactive,
CC(=O)O[C@]1(C(C)=O)CC[C@H]2[C@@H]3C=C(C)C4=CC(=O)CC[C@]4(C)[C@H]3CC[C@@]21C,inactive,
C=C[C@@]1(C)CC(=O)[C@]2(O)[C@@]3(C)[C@@H](O)CCC(C)(C)[C@@H]3[C@H](O)[C@H](OC(C)=O)[C@@]2(C)O1,inactive,
O=C(O)CCC(=O)Nc1ccc(S(=O)(=O)Nc2nccs2)cc1,inactive,
C[C@@H](O)[C@H]1C(=O)N2C(C(=O)O)=C(S[C@@H]3CN[C@H](CNS(N)(=O)=O)C3)[C@H](C)[C@H]12,inactive,
CC(C)[C@@H]1CC[C@@H](C)CC1=O,inactive,
CCCN(CCc1cccs1)[C@H]1CCc2c(O)cccc2C1,inactive,
Nc1ccc(S(=O)(=O)NCc2ccccc2)cc1,inactive,
OC[C@H]1O[C@@H]2O[C@H]3[C@H](O)[C@@H](O)[C@@H](O[C@H]4[C@H](O)[C@@H](O)[C@@H](O[C@H]5[C@H](O)[C@@H](O)[C@@H](O[C@H]6[C@H](O)[C@@H](O)[C@@H](O[C@H]7[C@H](O)[C@@H](O)[C@@H](O[C@H]8[C@H](O)[C@@H](O)[C@@H](O[C@H]1[C@H](O)[C@H]2O)O[C@@H]8CO)O[C@@H]7CO)O[C@@H]6CO)O[C@@H]5CO)O[C@@H]4CO)O[C@@H]3CO,inactive,
COc1cc([C@H]2Oc3cc([C@H]4Oc5cc(O)cc(O)c5C(=O)[C@@H]4O)ccc3O[C@@H]2CO)ccc1O,inactive,
COc1ccc(/C=N/NC(=O)c2ccncc2)cc1OC,inactive,
CCOc1ccc(NC(C)=O)cc1,inactive,
Cc1cc(-c2ccccc2)nnc1NCCN1CCOCC1,inactive,
